# In the supplement of paper PMC3616981:
# Compound: CC(C)c1cccc(C(C)C)c1N1C(=O)c2ccc(O)cc2C1=O
# Test: reporter fold induction vs vehicle; higher = higher reporter activity
# Protocol: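 Attagene multiplexed transcription-factor reporter assay (48 cis response elements and 25 trans nuclear-receptor constructs) treated with 5HPP-33 at 8 concentrations (0.091–200 µM). The response is fold induction of reporter activity relative to vehicle control. Cell line and time not stated in the paper; tested in ToxCast Phase II for this study.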
Target,reporter fold induction (0.091 µM),reporter fold induction (0.274 µM),reporter fold induction (0.823 µM),reporter fold induction (2.469 µM),reporter fold induction (7.407 µM),reporter fold induction (22.22 µM),reporter fold induction (66.67 µM),reporter fold induction (200 µM)
TAL_CIS,1.06,0.981,1.01,0.98,1.11,1.09,1,1.28
GAL4_TRANS,1.03,0.907,0.951,0.908,0.842,0.905,0.61,0.53
HSE_CIS,0.991,0.939,1.05,1.05,0.985,0.942,1.81,3.95
M_61_CIS,0.997,0.997,1.01,0.995,1.02,1.02,0.98,1.09
LXRa_TRANS,0.858,0.611,1,0.742,0.814,0.638,0.979,0.718
